Results from the supplement of paper PMC11732987, “Enantioselective OTUD7B fragment discovery through chemoproteomics screening and high-throughput optimisation” (Communications Chemistry, 2025).

Tests used:
Test in all cases: log2 ratio of Biotin-Ahx-Ub-VS probe labelling (fragment/DMSO); higher = less target engagement (more negative = stronger competition), active = hit call of the paper (q ≤ 0.05, log2 ratio ≤ -1)
Details in all cases: compound concentration: 200 uM; treatment time: 3 h
[1] = target: T1, USP19 (UniProt O94966)
T1 sequence (whole entry): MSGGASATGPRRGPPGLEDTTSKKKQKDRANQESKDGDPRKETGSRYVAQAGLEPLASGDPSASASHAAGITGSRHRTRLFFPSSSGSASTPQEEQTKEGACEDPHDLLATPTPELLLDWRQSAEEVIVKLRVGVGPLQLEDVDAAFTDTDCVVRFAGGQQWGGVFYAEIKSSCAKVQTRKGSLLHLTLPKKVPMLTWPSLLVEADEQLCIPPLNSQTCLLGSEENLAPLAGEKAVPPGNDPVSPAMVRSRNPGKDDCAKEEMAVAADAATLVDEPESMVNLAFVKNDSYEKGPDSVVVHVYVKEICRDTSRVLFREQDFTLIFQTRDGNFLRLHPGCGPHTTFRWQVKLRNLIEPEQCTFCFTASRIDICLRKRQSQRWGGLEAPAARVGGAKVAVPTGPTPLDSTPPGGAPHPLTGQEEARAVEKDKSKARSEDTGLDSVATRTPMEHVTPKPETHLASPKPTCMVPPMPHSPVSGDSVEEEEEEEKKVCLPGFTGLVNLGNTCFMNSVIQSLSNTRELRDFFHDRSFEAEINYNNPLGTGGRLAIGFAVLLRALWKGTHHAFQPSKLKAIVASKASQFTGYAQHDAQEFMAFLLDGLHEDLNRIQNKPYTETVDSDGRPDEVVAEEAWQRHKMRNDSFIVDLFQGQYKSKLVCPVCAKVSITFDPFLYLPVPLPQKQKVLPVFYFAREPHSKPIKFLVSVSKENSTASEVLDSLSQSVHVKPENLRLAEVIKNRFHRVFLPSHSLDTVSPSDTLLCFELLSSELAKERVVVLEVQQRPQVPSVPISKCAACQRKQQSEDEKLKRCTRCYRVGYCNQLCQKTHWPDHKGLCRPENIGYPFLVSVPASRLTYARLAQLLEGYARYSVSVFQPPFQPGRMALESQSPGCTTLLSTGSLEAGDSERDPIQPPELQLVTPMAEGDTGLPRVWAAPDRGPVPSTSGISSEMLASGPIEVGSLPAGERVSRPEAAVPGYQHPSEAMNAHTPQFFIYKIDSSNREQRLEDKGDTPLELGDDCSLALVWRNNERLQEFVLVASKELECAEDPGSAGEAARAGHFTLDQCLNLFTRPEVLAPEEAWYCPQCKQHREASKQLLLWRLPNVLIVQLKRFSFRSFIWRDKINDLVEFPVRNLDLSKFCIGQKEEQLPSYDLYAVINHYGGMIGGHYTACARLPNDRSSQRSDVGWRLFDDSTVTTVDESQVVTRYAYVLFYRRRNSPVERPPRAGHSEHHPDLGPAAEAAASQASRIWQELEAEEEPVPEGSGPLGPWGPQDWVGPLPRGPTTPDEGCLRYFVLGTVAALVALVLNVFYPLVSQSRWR
In short: (§1)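 Global-median-normalised Spectronaut label-free quantities were compared by unpaired t-test, and values are average log2 ratios of fragment over vehicle. Only proteins with ≥2 unique peptides were used. HEK293T lysate (495 µg per sample) was treated in triplicate with fragment at 200 µM or vehicle for 3 h and then with Biotin-Ahx-Ub-VS at 0.5 µM final for 1 h. Labelled DUBs were then NeutrAvidin-enriched, digested with LysC and trypsin, and run by diaPASEF LC-MS/MS.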

[2] = target: USP24 (UniProt Q9UPU5)
In short: as §1

[3] = target: T2, USP25 (UniProt Q9UHP3)
T2 sequence (whole entry): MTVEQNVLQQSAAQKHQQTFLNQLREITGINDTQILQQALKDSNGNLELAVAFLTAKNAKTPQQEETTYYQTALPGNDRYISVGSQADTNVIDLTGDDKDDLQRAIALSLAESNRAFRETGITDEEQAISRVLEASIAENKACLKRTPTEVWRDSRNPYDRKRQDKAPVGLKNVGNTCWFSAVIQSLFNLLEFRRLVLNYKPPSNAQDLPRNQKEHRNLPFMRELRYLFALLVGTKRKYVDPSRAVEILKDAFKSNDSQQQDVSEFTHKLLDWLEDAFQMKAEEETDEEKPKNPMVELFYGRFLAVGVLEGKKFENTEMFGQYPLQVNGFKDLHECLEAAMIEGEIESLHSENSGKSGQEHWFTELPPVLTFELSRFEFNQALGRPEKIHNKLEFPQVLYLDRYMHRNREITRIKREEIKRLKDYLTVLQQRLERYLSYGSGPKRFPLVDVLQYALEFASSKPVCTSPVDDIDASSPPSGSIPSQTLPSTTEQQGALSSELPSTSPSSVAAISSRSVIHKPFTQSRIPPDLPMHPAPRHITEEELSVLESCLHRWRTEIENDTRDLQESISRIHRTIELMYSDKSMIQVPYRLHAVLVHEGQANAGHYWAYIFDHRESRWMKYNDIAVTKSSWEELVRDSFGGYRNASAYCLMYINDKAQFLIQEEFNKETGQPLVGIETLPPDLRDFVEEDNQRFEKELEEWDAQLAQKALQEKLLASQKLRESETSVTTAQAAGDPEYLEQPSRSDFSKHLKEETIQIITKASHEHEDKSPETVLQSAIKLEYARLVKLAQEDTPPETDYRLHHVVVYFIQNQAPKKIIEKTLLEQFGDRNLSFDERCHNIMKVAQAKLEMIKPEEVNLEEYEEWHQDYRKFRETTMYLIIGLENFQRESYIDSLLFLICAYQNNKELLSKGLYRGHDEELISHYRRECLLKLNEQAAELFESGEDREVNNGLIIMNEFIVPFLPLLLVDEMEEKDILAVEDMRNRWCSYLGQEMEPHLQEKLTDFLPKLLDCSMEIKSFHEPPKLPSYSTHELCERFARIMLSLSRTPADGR
In short: as §1

[4] = target: T3, USP28 (UniProt Q96RU2)
T3 sequence (whole entry): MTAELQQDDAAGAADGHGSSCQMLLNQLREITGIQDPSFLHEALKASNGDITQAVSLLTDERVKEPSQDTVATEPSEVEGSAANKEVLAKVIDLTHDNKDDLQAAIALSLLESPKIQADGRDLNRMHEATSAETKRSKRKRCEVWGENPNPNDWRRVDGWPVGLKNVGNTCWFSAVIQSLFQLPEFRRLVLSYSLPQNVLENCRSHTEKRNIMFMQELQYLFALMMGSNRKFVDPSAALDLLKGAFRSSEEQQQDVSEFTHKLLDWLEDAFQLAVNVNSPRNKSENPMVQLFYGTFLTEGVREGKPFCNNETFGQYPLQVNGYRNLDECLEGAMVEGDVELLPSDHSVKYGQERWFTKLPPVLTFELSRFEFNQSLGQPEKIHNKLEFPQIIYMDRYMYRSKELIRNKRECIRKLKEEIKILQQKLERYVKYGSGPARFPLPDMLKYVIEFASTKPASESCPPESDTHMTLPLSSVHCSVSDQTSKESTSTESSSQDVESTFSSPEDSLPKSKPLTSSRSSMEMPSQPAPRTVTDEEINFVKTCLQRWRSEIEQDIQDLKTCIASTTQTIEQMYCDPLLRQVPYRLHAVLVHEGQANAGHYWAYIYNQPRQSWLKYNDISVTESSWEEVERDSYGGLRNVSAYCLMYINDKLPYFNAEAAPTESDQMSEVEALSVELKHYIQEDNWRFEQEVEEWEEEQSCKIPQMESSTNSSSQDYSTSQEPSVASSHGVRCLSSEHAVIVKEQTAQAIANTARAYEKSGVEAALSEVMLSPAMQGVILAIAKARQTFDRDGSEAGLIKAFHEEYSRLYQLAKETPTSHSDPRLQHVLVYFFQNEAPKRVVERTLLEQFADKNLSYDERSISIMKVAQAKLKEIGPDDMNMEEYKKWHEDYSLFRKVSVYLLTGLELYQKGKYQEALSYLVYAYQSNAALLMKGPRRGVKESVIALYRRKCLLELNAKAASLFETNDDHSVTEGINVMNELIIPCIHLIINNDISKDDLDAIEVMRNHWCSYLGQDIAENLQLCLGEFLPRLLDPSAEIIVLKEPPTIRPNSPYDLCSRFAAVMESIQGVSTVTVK
In short: as §1

Measured: log2 ratio of Biotin-Ahx-Ub-VS probe labelling

Sequence of USP24 (Q9UPU5 whole entry): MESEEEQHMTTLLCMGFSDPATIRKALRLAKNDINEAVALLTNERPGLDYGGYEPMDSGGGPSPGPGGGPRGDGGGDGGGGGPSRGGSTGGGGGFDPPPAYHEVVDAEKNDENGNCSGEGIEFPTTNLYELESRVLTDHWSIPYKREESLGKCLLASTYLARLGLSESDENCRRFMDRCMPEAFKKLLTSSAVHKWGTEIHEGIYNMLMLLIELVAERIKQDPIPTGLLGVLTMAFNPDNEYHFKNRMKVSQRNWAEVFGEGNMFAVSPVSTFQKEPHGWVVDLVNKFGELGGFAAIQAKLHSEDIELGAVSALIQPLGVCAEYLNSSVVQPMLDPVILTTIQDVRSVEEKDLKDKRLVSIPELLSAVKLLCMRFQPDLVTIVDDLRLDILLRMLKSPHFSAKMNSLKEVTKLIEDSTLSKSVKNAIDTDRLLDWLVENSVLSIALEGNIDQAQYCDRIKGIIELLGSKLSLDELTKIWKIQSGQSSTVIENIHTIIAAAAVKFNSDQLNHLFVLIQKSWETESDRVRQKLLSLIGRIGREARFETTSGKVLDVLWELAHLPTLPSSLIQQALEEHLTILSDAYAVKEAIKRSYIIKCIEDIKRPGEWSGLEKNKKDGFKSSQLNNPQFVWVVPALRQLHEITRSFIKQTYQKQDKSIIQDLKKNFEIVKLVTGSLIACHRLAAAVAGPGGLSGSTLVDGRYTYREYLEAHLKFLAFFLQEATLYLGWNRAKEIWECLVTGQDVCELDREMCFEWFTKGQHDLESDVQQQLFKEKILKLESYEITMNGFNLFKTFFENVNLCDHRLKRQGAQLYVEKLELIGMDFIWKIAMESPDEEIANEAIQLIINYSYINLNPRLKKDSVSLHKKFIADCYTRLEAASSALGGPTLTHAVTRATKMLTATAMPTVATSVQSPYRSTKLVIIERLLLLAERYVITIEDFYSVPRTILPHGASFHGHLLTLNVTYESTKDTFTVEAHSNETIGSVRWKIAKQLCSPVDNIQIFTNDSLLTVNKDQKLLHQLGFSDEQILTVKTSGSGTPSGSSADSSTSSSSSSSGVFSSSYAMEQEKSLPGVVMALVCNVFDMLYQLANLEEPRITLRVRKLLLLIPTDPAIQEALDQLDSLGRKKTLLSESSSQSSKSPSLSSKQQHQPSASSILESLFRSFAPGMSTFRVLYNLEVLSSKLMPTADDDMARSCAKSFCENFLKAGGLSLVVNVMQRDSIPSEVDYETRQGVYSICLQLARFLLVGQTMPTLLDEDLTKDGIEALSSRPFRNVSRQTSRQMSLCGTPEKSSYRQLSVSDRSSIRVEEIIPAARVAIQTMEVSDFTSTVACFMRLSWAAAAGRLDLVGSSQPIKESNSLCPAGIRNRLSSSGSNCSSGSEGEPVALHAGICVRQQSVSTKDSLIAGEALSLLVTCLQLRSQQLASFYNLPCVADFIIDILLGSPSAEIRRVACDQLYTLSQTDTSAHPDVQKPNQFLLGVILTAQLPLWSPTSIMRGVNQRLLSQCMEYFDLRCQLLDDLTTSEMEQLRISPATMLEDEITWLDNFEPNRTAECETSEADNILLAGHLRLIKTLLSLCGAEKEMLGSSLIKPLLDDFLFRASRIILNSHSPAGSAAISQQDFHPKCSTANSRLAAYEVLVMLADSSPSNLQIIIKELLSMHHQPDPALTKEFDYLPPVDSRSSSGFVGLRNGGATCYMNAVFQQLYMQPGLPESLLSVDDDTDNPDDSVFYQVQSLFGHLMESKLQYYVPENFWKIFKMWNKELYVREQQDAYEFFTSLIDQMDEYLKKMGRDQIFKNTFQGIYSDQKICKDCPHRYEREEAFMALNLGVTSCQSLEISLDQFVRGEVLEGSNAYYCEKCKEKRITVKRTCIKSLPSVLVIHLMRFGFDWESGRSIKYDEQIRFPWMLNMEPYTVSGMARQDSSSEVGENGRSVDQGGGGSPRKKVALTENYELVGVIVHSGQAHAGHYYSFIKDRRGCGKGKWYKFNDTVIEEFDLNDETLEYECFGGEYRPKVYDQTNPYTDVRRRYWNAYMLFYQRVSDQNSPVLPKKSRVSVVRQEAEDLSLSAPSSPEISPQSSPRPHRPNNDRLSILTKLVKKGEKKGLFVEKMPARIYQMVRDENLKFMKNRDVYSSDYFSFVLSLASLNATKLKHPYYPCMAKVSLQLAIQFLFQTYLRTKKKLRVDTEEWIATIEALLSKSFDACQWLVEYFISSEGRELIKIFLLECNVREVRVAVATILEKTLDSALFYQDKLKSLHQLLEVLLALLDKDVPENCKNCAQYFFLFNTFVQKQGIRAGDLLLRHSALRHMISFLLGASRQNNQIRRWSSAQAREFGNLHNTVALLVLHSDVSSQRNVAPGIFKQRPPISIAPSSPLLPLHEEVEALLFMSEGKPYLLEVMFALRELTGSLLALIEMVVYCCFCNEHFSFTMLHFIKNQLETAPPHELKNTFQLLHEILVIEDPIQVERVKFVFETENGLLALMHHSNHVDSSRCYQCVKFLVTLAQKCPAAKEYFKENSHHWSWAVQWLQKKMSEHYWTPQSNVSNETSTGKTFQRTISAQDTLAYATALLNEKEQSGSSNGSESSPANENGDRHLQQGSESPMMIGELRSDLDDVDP

COCC1C=CCCN1C(=O)CCl (centres undefined)
inactive: [1] -0.24 | [2] -0.137 | [3] -0.32 | [4] -0.342
